# D2 ag-1 = activates the human D2 dopamine receptor | P14416 | activation, % (test concentration not listed) | 0.084% of 360,000 active | AID 624465 | DiscoveRx PathHunter D2 beta-arrestin, luminescence, 90 min; 100% = 57 uM dopamine signal; in the data active means activation above about 40%; inconclusive means between about 15% and that limit
# Target sequence (P14416 whole entry, looked up): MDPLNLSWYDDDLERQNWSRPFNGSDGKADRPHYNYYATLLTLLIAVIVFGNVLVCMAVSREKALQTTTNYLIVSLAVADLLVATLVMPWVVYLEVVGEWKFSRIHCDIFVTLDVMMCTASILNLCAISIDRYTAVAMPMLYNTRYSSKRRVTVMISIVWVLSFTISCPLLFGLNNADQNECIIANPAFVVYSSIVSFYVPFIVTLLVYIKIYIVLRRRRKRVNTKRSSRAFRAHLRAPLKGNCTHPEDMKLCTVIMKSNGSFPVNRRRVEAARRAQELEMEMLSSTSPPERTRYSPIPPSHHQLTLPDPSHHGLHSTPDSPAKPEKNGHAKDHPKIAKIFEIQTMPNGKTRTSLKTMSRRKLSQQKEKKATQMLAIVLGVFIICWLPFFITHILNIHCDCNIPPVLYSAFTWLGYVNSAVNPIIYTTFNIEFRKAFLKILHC
#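 DiscoveRx PathHunter D2 beta-arrestin cells (2,100/well) attached overnight, then compound-stimulated 90 min at 37 C in HBSS/10 mM HEPES/0.1% Tween-20 buffer; beta-galactosidase complementation read by luminescence after 1 h at ambient temperature. Dopamine 57 uM final (EC100) as control.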
# D2 antagonist = D2 dopamine receptor (human) antagonism. P14416. HEK293 TREx D2 cells, calcium flux, dopamine EC80. inhibition, % at 10 µM. 2% of 340,000 active. AID 485344; in the data active means inhibition above about 30%; inactive means below that, where a call was filed; further: 0% is about no effect
#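 Tetracycline-induced HEK293 T-REx cells expressing D2 force-coupled to calcium signalling were dye-loaded, exposed to compound for 180 s, then challenged with an EC80 of dopamine; calcium flux was followed kinetically for a further 180 s.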
# D2 PAM-1 = positively modulates the human D2 dopamine receptor allosterically. 0.34% of 340,000 active. AID 485347. HEK293 T-REx D2, calcium flux, EC20 dopamine potentiation. potentiation, % at 10 µM. P14416;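 active means potentiation over 3 SD above the plate norm, cut at about 30% in these data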; further: 0% is about no effect
#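 Tetracycline-induced HEK293 T-REx cells force-coupled to calcium signalling expressed D2; compounds were pin-added after a 10 s baseline, read kinetically 180 s, then an EC20 dopamine challenge followed with a further 180 s calcium read.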
# D2 PAM-2 = human D2 receptor positive allosteric modulation; P14416; DiscoveRx D2 beta-arrestin cells, luminescence, 90 min; 100% = 57 uM dopamine signal; potentiation, % (concentration not given with the values); 0.23% of 360,000 active; AID 624464; in the data active means potentiation above about 50%; inconclusive means mostly about 30% to 49%
#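 PathHunter D2 cells, attached overnight at 37 deg C, received compound in DMSO plus dopamine at EC20 (50 nM final) for 90 min at 37 deg C. Beta-arrestin recruitment was read as luminescence after 1 h with detection reagent at ambient temperature.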
# D2 ag-2 = activates the human D2 dopamine receptor; AID 485358; P14416; 0.53% of 340,000 active; activation, % at 2 µM; HEK293 T-REx D2 cells, calcium flux agonist mode;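 active means activation over 3 SD above normal in the single-dose calcium agonist read, cut at about 30% in these data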; further: 0% is about no effect
#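 Agonism is scored from calcium flux in a force-coupled, inducible HEK293 cell line expressing D2, read kinetically for 180 s after compound addition against dopamine controls.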
# D3 arrestin ag = confirmation of human D3 dopamine receptor agonists, beta-arrestin. Potency, µM (highest dose often 76.9 µM), without a hit: at the highest dose activation, usual class: activators. 4% of 2,300 active. shares compounds with D2 ag-2. AID 720506. DiscoveRx D3 beta-arrestin cells, luminescence, 90 min;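 further: potency means the concentration at half of the fitted maximal effect; 100% = dopamine control response; nearly all actives have a fitted effect of over 70% in size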
# D2 ag-3 = counter-screen for D3 agonists: human D2 dopamine receptor agonism; 5.9% of 2,300 active; Potency, µM (top dose mostly 76.9 µM), inactives show at the highest dose activation, actives largely listed as activators; DiscoveRx PathHunter D2 beta-arrestin, luminescence, 90 min; response scale: percent relative to full dopamine signal; shares compounds with D2 ag-2; further: potency means the concentration at half of the fitted maximal effect; % of control where 0% means no effect; nearly all actives have a fitted effect of over 70% in size
# Numbers without * were called inactive; ? = inconclusive; / = not tested or not shown; ! = a repeat was not active. Most compounds without a hit are left out; they make up all but 2.4% or so of the library. Unless noted, the call rests on the fitted dose curve; in most records, active means well fitted activation curve with a large enough effect; inconclusive means small, poorly fitted or top-dose-only effect; inactive means flat fitted curve, though single readings scatter.
SMILES,D2 ag-1,D2 antagonist,D2 PAM-1,D2 PAM-2,D2 ag-2,D3 arrestin ag,D2 ag-3
CCc1noc(C)c1C(=O)NNC(=O)c1cc(OC)c(OC)c(OC)c1,1,-10,-1,-6,0,/,/
c1ccc(N2CCN(Cc3cn4cccnc4n3)CC2)cc1,0,49*,-24,-5,53*,1%,23%
O=C(c1cn(CCOc2ccccc2F)c2ccccc12)C1CCCCC1,/,/,-9,/,1,/,/
CCCC(c1nnnn1CCOC)N1CCN(Cc2ccccc2)CC1 (stereo not given),1,-17,-8,-7,33*,-11%,4%
COc1ccc(C)cc1NC(=O)CCN1CCN(C/C=C/c2ccccc2)CC1,4,68*,-25,0,70*,7%,?
Cc1cc(C)c2c(=O)cc(C(=O)NCCc3ccc(S(N)(=O)=O)cc3)oc2c1,/,/,-8,/,/,/,/
CCOC(=O)c1c(C)[nH]c(C)c1S(=O)(=O)N1CCCC(C(=O)NCc2cccc(OC)c2)C1 (stereo not given),/,/,-2,/,0,/,/
COc1cc(C(C)=O)ccc1OCCN1CCC(Cc2ccccc2)CC1,-6,-15,-12,-20,0,/,/
COc1cc(CN2CCN(c3ncccn3)CC2)cc(OC)c1,56*,87*,-22,1,88*,?,2.8µM*
Cc1cccc(N(C)C(CNS(=O)(=O)c2ccccc2)c2ccccc2)c1 (stereo not given),/,/,1,/,1,/,/
CCOC(=O)N1CCc2c(sc(N)c2C#N)C1,?,58*,-26,54*,74*,?,?
O=C(NCc1ccco1)c1cccc(C(F)(F)F)c1,-6,-7,0,-2,2,/,/
NNC(=O)CCn1nnc2ccccc21,4,/,-4,-25,/,-7%,-3%
O=S(=O)(NCCc1csc(-c2cccnc2)n1)c1cc(F)ccc1F,2,39*,1,-6,-1,1%,2%
COC(=O)c1ccc(S(=O)(=O)NCCSc2nnc3c4ccccc4n(C)c3n2)cc1,-1,28,6,-8,-1,17%,9%
CN(CCNC(=O)C1CCC(=O)N(Cc2ccc(Cl)cc2)C1)CCc1ccccc1 (stereo not given),3,-13,-25,-9,45*,-2%,-2%
COc1cccc(CC2(CO)CCCN(Cc3ccccc3Cl)C2)c1 (stereo not given),-2,-15,-5,0,-1,/,/
COC(=O)c1c(NC(=O)Cc2cccs2)sc2c1CCCC2,-3,-2,3,3,0,/,/
Cc1oc(-c2cccc(Cl)c2)nc1CN1CCC(C(=O)NCc2ccc(F)cc2)CC1,/,/,-10,/,1,/,/
O=C(CC1N=C2c3ccccc3N=C(SCc3ccccc3Cl)N2C1=O)NCc1cccs1 (stereo not given),/,/,-7,/,0,/,/
Brc1cccc(C2Nc3cccc4cccc(c34)N2)c1,4,-3,12,2,0,/,/
C=C(C)C1CC=C(CN2CCC(C(=O)OCC)CC2)CC1 (stereo not given),10,72*,-22,-4,60*,-3%,20%
COC(=O)c1[nH]c2ccccc2c1NC(=O)CN1CCN(C(=O)c2ccco2)CC1,?,21,-19,9,58*,?,19%
